CHOP inhibitor = blocks CHOP induction under ER stress; hit rate 3.8% among 220,000; CHO-K1 CHOP-promoter luciferase, tunicamycin-induced, 15-18 h; inhibition, % at 10 µM;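 active = compounds that reduced the stress-induced luciferase reporter signal by more than about 70% of percent inhibition, limit read from the data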
Arbovirus inh = blocks arbovirus infection; arbovirus infection cell-based antiviral screen; inhibition, % at 10 µM; hit rate 0.37% among 200,000; AID 1251; in the data active = inhibition above about 30%
WT yeast gro inh = growth inhibition of WT yeast, mitochondrial fusion screen. mitochondrial fusion phenotypic screen, WT strain. inhibition, % at 10 µM. hit rate 2.1% among 190,000; in the data active = inhibition above about 58%; tested in S. cerevisiae
L major viab = inhibitors of Leishmania major promastigote growth | Leishmania major promastigotes, resazurin fluorescence viability | inhibition, % at 10 µM | hit rate 9% among 200,000; in the data active = inhibition above about 50%;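 also: promastigotes grown with compound for 44 hours at 28 °C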
CHOP inh conf = confirmation of CHOP induction inhibitors; CHO-CHOP promoter luciferase reporter, tunicamycin-induced, luminescence; hit rate 45% among 2,100; shares compounds with CHOP inhibitor; inhibition, % at 10 µM;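 active = mean of three repeat readings of reporter signal inhibition above a set limit, cut at about 70% in these data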
Large screens that a line does not name were inactive (follow-up assays come after a bar, where shown). This is a sample that favours compounds with a hit; in the whole collection about 12% have one here.

Cc1nc(NC(=O)/C=C/c2ccccc2)n[nH]1	CHOP inhibitor 96.8 | CHOP inh conf inactive
CCSCCc1nnc(NC(=O)Nc2cccc(C(F)(F)F)c2)s1	CHOP inhibitor 96.3 | CHOP inh conf 99.3
Cc1nc2oc3c(=O)[nH]cnc3c2c2c1COC(C)(C)C2	none (no result: Arbovirus inh, WT yeast gro inh, L major viab)
CC(/C=C/c1ccccc1)=N/O	none
CC(C)Oc1ccc(CNC(=S)N/N=C/c2ccc([N+](=O)[O-])cc2)cc1	CHOP inhibitor 98 | CHOP inh conf 102
CCOc1cccc(CNc2ccc(O)cc2)c1OCc1ccc(Cl)cc1Cl	CHOP inhibitor 100.5, WT yeast gro inh 66.1, L major viab 99.8 | CHOP inh conf 112.2
O=C(CSc1nc2ccc(Cl)cc2[nH]1)c1cccs1	none (no result: Arbovirus inh, WT yeast gro inh, L major viab)
O=S(=O)(c1ccc(Cl)cc1)c1snnc1-c1ccccc1	L major viab 100.5 (no result: CHOP inhibitor) | CHOP inh conf inactive
Cc1ccc2c(c1)c1c(n2CC(O)Cn2c(C)nc3ccccc32)CCCC1 (centres undefined)	CHOP inhibitor 98 | CHOP inh conf 82
O=C(Nc1sc2c(c1C(=O)O)CCC2)c1ccccc1	none
Cc1ccc2nc(SC(C(=O)Nc3ccc(F)cc3)c3ccccc3)[nH]c2c1 (centres undefined)	CHOP inhibitor 106.4, WT yeast gro inh 60.2 | CHOP inh conf inactive
COc1ccc(N2C(=O)CC(Sc3nnnn3-c3ccc(F)cc3)C2=O)cc1 (centres undefined)	CHOP inhibitor 106.6 | CHOP inh conf 134.1
CCN(CC)C(=O)CSc1nc(-c2ccccc2)cc(=O)[nH]1	none
COC(=O)CSc1nc(NC(C)(C)C)nc(N(C)C)n1	none
O=C(CN1CCOc2ccccc21)N1CCN(c2cccc(Cl)c2)CC1	none (no result: CHOP inhibitor)
COc1ccc2[nH]c3c(=O)n(/N=C/[C@H]4C(C)C=C(C)CC4C)c(=O)[nH]c3c2c1 (some centres undefined)	CHOP inhibitor 108.9 | CHOP inh conf inactive
CC(=O)Nc1c(C)nn(-c2ccc([N+](=O)[O-])cc2)c1C	none
COc1ccccc1NC(=O)CN(Cc1ccco1)C(=O)c1ccc(Cl)nc1	none
COc1ccc(-c2ncc(CN3CCC(CO)(Cc4cccc(OC)c4)CC3)cn2)cc1	none
Cc1ccc(S(=O)(=O)/N=C2/C=C(Sc3ncn[nH]3)C(=O)c3ccccc32)c(C)c1	CHOP inhibitor 109.0, L major viab 99.1 | CHOP inh conf inactive
Cc1ccc(Nc2nc(N)c([N+](=O)[O-])c(N3CCCC(C)C3)n2)cc1C (centres undefined)	CHOP inhibitor 101, WT yeast gro inh 96 | CHOP inh conf inactive
CCOC(=O)Cc1csc(NC(=O)NC2(C(F)(F)F)Oc3cc(Cl)c(Cl)cc3O2)n1	CHOP inhibitor 102 | CHOP inh conf 110
C/C(=N\N=C(c1ccccc1)c1ccccc1)c1cccs1	none
CCOC(=O)CSc1n[nH]c(NC(=O)CC)n1	none
COc1ccccc1N1CCN(Cc2ccc(O)c3ncccc23)CC1	CHOP inhibitor 101.7, L major viab 100.5 | CHOP inh conf inactive
Cc1ccccc1OCCCc1c(C)n[nH]c1C	none (no result: WT yeast gro inh)
COc1ccc([C@@H]2C[C@@H](c3ccccc3)Oc3cc(C)cc(C)c32)cc1	none (no result: Arbovirus inh, WT yeast gro inh, L major viab)
CC(NO)/C(=N\O)c1cccs1 (centres undefined)	CHOP inhibitor 106.3 | CHOP inh conf inactive
O=C(CN1CCN(c2ncc(C(F)(F)F)cc2Cl)CC1)NCCNc1ncc(C(F)(F)F)cc1Cl	CHOP inhibitor 101 | CHOP inh conf 106
CC(=O)Nc1ccc(NC2=C(Cl)C(=O)c3ccccc3C2=O)cc1	CHOP inhibitor 103.9 | CHOP inh conf inactive
Cc1ccc(NC(=O)c2cc3c(s2)CCCC3)cc1S(=O)(=O)Nc1ccccc1Cl	none
COc1ccc(-c2csc(Nc3ccc(S(N)(=O)=O)cc3)n2)cc1	none
CCOc1ccc(/C=N/NC(=S)Nc2c(C)cccc2C)cc1	none
COc1cccc(C2=CC(c3ccc(OC)c(OC)c3)NC(=S)N2)c1 (centres undefined)	none (no result: Arbovirus inh, WT yeast gro inh, L major viab)
Cc1cc(C)c(S(=O)(=O)ON2C(=O)c3ccccc3C2=O)cc1C	CHOP inhibitor 108 (no result: WT yeast gro inh) | CHOP inh conf 87
COC(=O)c1c(-c2c(Cl)cccc2Cl)noc1C(=O)NN	none (no result: Arbovirus inh, WT yeast gro inh, L major viab)
Cn1c(O)c(/C=C2\C=Nc3ccccc32)sc1=Nc1ccc(C(=O)O)cc1	none (no result: Arbovirus inh, WT yeast gro inh, L major viab)
CCOC(=O)c1c(NC(=O)C2=C(C)NC(=S)NC2c2ccc(CC)cc2)sc(C)c1C (centres undefined)	CHOP inhibitor 97.2, L major viab 85.3 | CHOP inh conf inactive
CCc1ccc(-c2nc(CN3CCC(C(=O)NCCN(CC)c4ccccc4)CC3)c(C)o2)cc1	CHOP inhibitor 98, WT yeast gro inh 71, L major viab 65 | CHOP inh conf 105
COc1ccc(-c2n[nH]c(C)c2-c2cnn(-c3ccccc3)c2)c(O)c1C	CHOP inhibitor 99, L major viab 67 | CHOP inh conf inactive
CC1(C(=O)NCc2ccc(Cl)c(Cl)c2)Oc2ccccc2NC1=O (centres undefined)	none
CCNC(=O)CSc1nnc(-c2cc(-c3ccc(Cl)cc3)nc3ccccc23)o1	none
Oc1[nH]c2ccccc2c1N=NC(=S)NCCc1ccccc1	CHOP inhibitor 104.8 | CHOP inh conf 75.6
CCOC(=O)c1ccc(NC(=O)c2nc[nH]c2C(=O)N[C@@H](CC(C)C)C(=O)OC(C)(C)C)cc1	none (no result: Arbovirus inh, WT yeast gro inh, L major viab)
Cc1ccc2nc(NC(=O)CCn3c(=O)sc4ccccc43)sc2c1	CHOP inhibitor 97.5 | CHOP inh conf inactive
CCOC(=O)c1c(C)[nH]c(O)c1C=Nc1ccc(Cl)cc1	CHOP inhibitor 103.4 | CHOP inh conf 110.4
CCC(C)c1ccc(NC(=S)NCc2ccccc2OC)cc1 (centres undefined)	CHOP inhibitor 97.0, WT yeast gro inh 76.8 | CHOP inh conf inactive
Cc1n[nH]c(C)c1S(=O)(=O)N(CC(=O)N1CCc2ccccc21)c1ccc(C(C)C)cc1	CHOP inhibitor 96.2 | CHOP inh conf inactive
Cc1ccc(S(=O)(=O)N/N=C\c2cn(-c3ccccc3)nc2-c2ccccc2)cc1	CHOP inhibitor 96.7 | CHOP inh conf inactive
Cc1cc(Br)ccc1NC(=O)CN1C(=S)NC(C)(C)CC1C (centres undefined)	none
COC(=O)NNC(=S)NCc1ccccc1	none
CCc1ccc(CN2CCN(C(=O)c3cccc(OC)c3OC)CC2)cc1	none
Cc1ccc(C(=O)N(C)c2nnc(-c3ccncc3)s2)cc1	none
COC(=O)c1cn(Nc2ncc(C(F)(F)F)cc2Cl)c(=O)c2ccccc12	CHOP inhibitor 98.8 | CHOP inh conf inactive
O=C1CC(Sc2nnnn2-c2ccccc2)C(=O)N1c1cccc(Cl)c1 (centres undefined)	CHOP inhibitor 110.2, L major viab 71.3 | CHOP inh conf 111.4
O=C(NC1CCCCC1)c1ccc(CNc2nc(=S)[nH]c3ccccc23)cc1	none
CCCc1ccc(C(=O)NNC(=O)c2ccc(Br)cc2)cc1	CHOP inhibitor 98.8 | CHOP inh conf inactive
COc1ccc(Nc2nnc(-c3ccccc3)c3ccccc23)cc1C(=O)N1CCCCC1	none
CC(C)c1nnc(N2C(=O)c3oc4ccccc4c(=O)c3C2c2ccco2)s1 (centres undefined)	CHOP inhibitor 111.6 | CHOP inh conf 110.0
